About 75 (0.4%) of roughly 17,000 compounds were called active.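 Rule for the calls: active = compounds whose four printed spots each glow above background more than chance allows, each with a p-value under 7%; inactive = the rest.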 The sample as a whole holds a higher share of actives than the screen did.
tested on: mutant tumor protein p53 (GST-tagged), Homo sapiens; experiment: binders of human mutant p53, primary screen, biochemical, small molecule microarray, anti-GST fluorescence (AID 624136); conditions: small molecule microarray binding

Row | SMILES | outcome
1 | C[C@H]1CCCCO[C@@H](CN(C)C(=O)C2CCCCC2)[C@@H](C)CN([C@@H](C)CO)C(=O)c2cc(NS(=O)(=O)c3cccs3)ccc2O1 | inactive
2 | O=C1O[C@@H](c2ccccc2)[C@@H](c2ccccc2)N2[C@@H](c3ccccc3OCCO)[C@]3(C(=O)Nc4ccc(C#CC5(O)CCCCCC5)cc43)[C@@H](C(=O)N3CCCCCCC3)[C@H]12 | inactive
3 | C[C@H]1CN([C@@H](C)CO)C(=O)c2cccc(NS(=O)(=O)c3ccccc3)c2O[C@@H]1CN(C)C(=O)Nc1ccc(C(F)(F)F)cc1 | inactive
4 | CC(C)NC(=O)N(C)C[C@H]1OCCCC[C@H](C)Oc2ccc(NC(=O)Nc3ccc(C(F)(F)F)cc3)cc2C(=O)N([C@H](C)CO)C[C@@H]1C | inactive
5 | C[C@H]1CN([C@@H](C)CO)C(=O)c2cc(NC(=O)Nc3ccc4c(c3)OCO4)ccc2O[C@@H]1CN(C)CC1CCCCC1 | inactive
6 | C[C@@H]1CN([C@@H](C)CO)C(=O)c2cccc(NS(=O)(=O)c3cn(C)cn3)c2O[C@H]1CN(C)Cc1ccc(Cl)c(Cl)c1 | inactive
7 | C[C@H](CO)N1C[C@H](C)[C@@H](CN(C)C)Oc2ccc(NS(=O)(=O)c3cccs3)cc2C1=O | inactive
8 | CC(C)NC(=O)Nc1ccc2c(c1)C(=O)N([C@@H](C)CO)C[C@H](C)[C@@H](CN(C)C(=O)Nc1ccc(F)cc1)OCCCC[C@H](C)O2 | inactive
9 | C[C@@H]1CN([C@H](C)CO)C(=O)c2cc(NS(=O)(=O)c3ccccc3)ccc2O[C@H]1CN(C)C(=O)Nc1ccc2c(c1)OCO2 | inactive
10 | Cc1noc(C)c1NC(=O)N(C)C[C@H]1Oc2ccc(N(C)C)cc2CC(=O)N([C@H](C)CO)C[C@H]1C | inactive
11 | C[C@@H]1CN([C@@H](C)CO)C(=O)Cc2cc(NS(C)(=O)=O)ccc2O[C@H]1CN(C)C(=O)Nc1ccccc1 | inactive
12 | C[C@@H]1CN([C@@H](C)CO)C(=O)Cc2cc(NC(=O)Nc3ccc(F)cc3)ccc2O[C@@H]1CN(C)C(=O)NC1CCCCC1 | inactive
13 | CCC(=O)Nc1cccc(NC(=O)COc2ccc(Br)cc2)c1 | inactive
14 | C[C@@H]1CN([C@H](C)CO)C(=O)Cc2cc(NC(=O)C3CC3)ccc2O[C@H]1CN(C)Cc1ccc2c(c1)OCO2 | inactive
15 | C[C@H](CO)N1C[C@H](C)[C@H](CN(C)C(=O)Nc2ccc(C(F)(F)F)cc2)Oc2ccc(NS(C)(=O)=O)cc2CC1=O | inactive
16 | CC(C)NC(=O)Nc1ccc2c(c1)C(=O)N([C@H](C)CO)C[C@@H](C)[C@@H](CN(C)S(=O)(=O)c1cccs1)OCCCC[C@@H](C)O2 | inactive
17 | CO[C@H]1C(=O)c2c(O)c(CC=C(C)C)c(O)c(CC=C(C)C)c2O[C@@H]1c1ccc(O)cc1 | inactive
18 | C[C@@H]1CN([C@@H](C)CO)C(=O)c2cc(N(C)C)ccc2O[C@@H](C)CCCCO[C@H]1CN(C)Cc1ccncc1 | inactive
19 | COc1ccc(CN(C)C[C@@H]2Oc3ccc(NC(=O)Nc4ccc(OC)cc4)cc3CC(=O)N([C@H](C)CO)C[C@H]2C)cc1 | inactive
20 | C[C@@H]1CN([C@H](C)CO)C(=O)c2cc(NC(=O)NC3CCCCC3)ccc2O[C@H]1CN(C)C(=O)Nc1ccccc1 | inactive
21 | Cn1nnnc1SCC(=O)Nc1cccc(NC(=O)C23CC4CC(CC(C4)C2)C3)c1 | inactive
22 | C[C@@H]1CCCCO[C@H](CN(C)Cc2ccncc2)[C@H](C)CN([C@H](C)CO)C(=O)c2cc(NC(=O)Nc3ccccc3)ccc2O1 | inactive
23 | N#Cc1c(-c2ccccc2)cc(-c2ccccc2)nc1SCC(=O)O | inactive
24 | C[C@H](CO)N1C[C@H](C)[C@@H](CN(C)CC2CCCCC2)Oc2ccc(NC(=O)Cn3cnnn3)cc2CC1=O | inactive
25 | C[C@@H]1CN([C@H](C)CO)C(=O)c2cccc(NS(=O)(=O)c3ccc(Cl)cc3)c2O[C@@H]1CN(C)CC1CC1 | inactive

Row | SMILES | outcome
26 | C[C@H]1CN([C@@H](C)CO)C(=O)Cc2cc(NC(=O)Nc3ccc4c(c3)OCO4)ccc2O[C@H]1CN(C)CC1CC1 | inactive
27 | C[C@@H]1CCCCO[C@H](CN(C)C(=O)NC2CCCCC2)[C@H](C)CN([C@@H](C)CO)C(=O)c2cc(NC(=O)C3CCCCC3)ccc2O1 | inactive
28 | C[C@@H]1CN([C@H](C)CO)C(=O)CCCn2cc(nn2)CO[C@@H]1CN(C)C(=O)c1ccc2ccn(C)c2c1 | inactive
29 | C[C@@H]1CC[C@]2(C)[C@H](CC[C@@H](O)[C@]2(C)O)[C@@]1(C)CC(=O)c1ccoc1 | inactive
30 | O=C(C1=C[C@H](C2CC2)C[C@H](OCc2ccc(CO)cc2)O1)N1CCN(Cc2ccccc2)CC1 | inactive
31 | C[C@H]1CCCCO[C@H](CN(C)C(=O)Nc2ccccc2)[C@@H](C)CN([C@@H](C)CO)C(=O)c2cc(NC(=O)CCC(F)(F)F)ccc2O1 | inactive
32 | COC(=O)C1(Cc2ccc(O)c(CC3OC3(C)C)c2)OC(=O)C(=O)C1c1ccc(O)cc1 (centres undefined) | inactive
33 | C[C@H](CO)N1C[C@H](C)[C@H](CN(C)C(=O)c2ccccc2)OCCCC[C@H](C)Oc2ccc(NS(C)(=O)=O)cc2C1=O | inactive
34 | C[C@H](CO)N1C[C@H](C)[C@H](CN(C)C(=O)Nc2ccccc2)Oc2ccc(NC(=O)C3CC3)cc2CC1=O | inactive
35 | O=C(OCC1OC(Oc2ccc(O)cc2COC(=O)C2(O)C(O)CCC(O)C2O)C(O)C(O)C1O)c1ccccc1 (centres undefined) | inactive
36 | C[C@@H]1CCCCO[C@@H](CN(C)Cc2ccc(C(=O)O)cc2)[C@H](C)CN([C@@H](C)CO)C(=O)c2cc(NC(=O)Nc3ccc(C(F)(F)F)cc3)ccc2O1 | inactive
37 | C[C@@H]1CN([C@@H](C)CO)C(=O)c2cc(NC(=O)Nc3ccc4c(c3)OCO4)ccc2O[C@@H](C)CCCCO[C@@H]1CN(C)Cc1ccccc1 | active
38 | C[C@@H]1CN([C@@H](C)CO)C(=O)Cc2cc(NC(=O)CCN3CCOCC3)ccc2O[C@@H]1CN(C)CC1CC1 | inactive
39 | C[C@H](CO)N1C[C@H](C)[C@@H](CN(C)C(=O)NC2CCCCC2)Oc2ccc(NC(=O)c3ccncc3)cc2CC1=O | inactive
40 | CC(C)NC(=O)Nc1ccc2c(c1)C(=O)N([C@@H](C)CO)C[C@H](C)[C@H](CN(C)C(=O)Nc1ccc(F)cc1)OCCCC[C@@H](C)O2 | inactive
41 | OCCNc1nc(Nc2ccc(Cl)cc2)nc(N2CCCCC2)n1 | inactive
42 | C[C@@H]1CCCCO[C@H](CN(C)C(=O)Nc2ccccc2)[C@H](C)CN([C@H](C)CO)C(=O)c2cc(N(C)C)ccc2O1 | inactive
43 | C[C@H](CO)N1C[C@H](C)[C@H](CN(C)C)Oc2ncc(C#Cc3ccc(F)cc3)cc2C1=O | inactive
44 | CC(=O)N[C@@H](C(=O)O[C@H]1CCC(C)(C)[C@@H]2CCC3=C(COC3=O)[C@@]12C)C(C)C | inactive
45 | COc1cc(C2OC(c3cc(OC)c(OC)c(OC)c3)C(C)C2C)cc(OC)c1OC (centres undefined) | inactive
46 | Cc1ccc(-c2cn3c4c(sc3n2)CCCC4)cc1 | inactive
47 | O=C1O[C@@H](c2ccccc2)[C@@H](c2ccccc2)N2[C@@H](c3ccccc3OCCO)[C@]3(C(=O)Nc4ccccc43)[C@@H](C(=O)N3CCCCCCC3)[C@H]12 | active
48 | Cc1noc(C)c1NC(=O)N(C)C[C@@H]1Oc2ccc(NC(=O)Nc3ccc(F)cc3)cc2C(=O)N([C@H](C)CO)C[C@@H]1C | inactive
49 | COc1ccc(CN(C)C[C@@H]2Oc3ccc(NC(=O)Nc4ccc(OC)cc4)cc3C(=O)N([C@H](C)CO)C[C@H]2C)cc1 | inactive
